# The list is not random: actives were taken first. Their share in the collection is about 9%.
# Lamin A splicing: qHTS Assay for Modulators of Lamin A Splicing; hit rate 0.01% among 200,000; AID 1487, 2009; HeLa LMNA splicing GFP/RFP minigene ratio, 48 h; Potency, µM (doses to about 46.1 µM), without a hit: at the top dose ratio change, negative = inhibition, actives largely listed as inhibitors; active = well fitted inhibition curve with a large enough effect in the signal ratio, with a control signal flat, not every such curve was filed as active; inconclusive = small, poorly fitted or top-dose-only effect, or effect the other way, or a change in a side signal; the % refers to the signal ratio
#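 S3 HeLa cells stably expressing lamin A-EGFP splicing minigene plus DsRed2, 600 cells/well, 48 h compound exposure at 37C. Laser-scanning cytometry; analysed as GFP (500-530 nm)/RFP (575-640 nm) total intensity ratio; 0.5% DMSO vehicle.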
# IMPase Li inh: qHTS Assay for Identifying the Cell-Membrane Permeable IMPase Inhibitors: Potentiation with Lithium; CHO-M1 cells, IP1 TR-FRET (IP-One), carbachol + lithium; Potency, µM (top dose mostly 59.4 µM), inactives show at the highest dose activity, negative = IMPase inhibition, actives largely listed as inhibitors; hit rate 0.35% among 210,000; AID 1457, 2008;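 note: IP1 builds up when IMPase is blocked and the TR-FRET signal falls; plate controls were basal vehicle for no effect and high inhibitor control for full effect; nearly all actives have a fitted effect of over 50% in size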
#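 Steps: plate 2000 CHO-M1 cells per well and culture 16–30 h; add compound and lithium; incubate 30 min, 37C; add d2-IP1 tracer and Eu cryptate anti-IP1 antibody in lysis buffer; read after 10 min at room temperature.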
# HPGD inh: qHTS Assay for Inhibitors of HPGD (15-Hydroxyprostaglandin Dehydrogenase); purified HPGD, NADH fluorescence kinetic, PGE2 substrate; Potency, µM, inactives show at the highest dose activity change, negative = inhibition, hits mostly inhibitors; hit rate 4.3% among 150,000; AID 894, 2007; active = well fitted inhibition curve with a large enough effect, not every such curve was filed as active; inconclusive = small, poorly fitted or top-dose-only effect, or another doubt; inactive = no such curve, though single readings can be large or run the other way
# Target sequence (P15428 whole entry, looked up): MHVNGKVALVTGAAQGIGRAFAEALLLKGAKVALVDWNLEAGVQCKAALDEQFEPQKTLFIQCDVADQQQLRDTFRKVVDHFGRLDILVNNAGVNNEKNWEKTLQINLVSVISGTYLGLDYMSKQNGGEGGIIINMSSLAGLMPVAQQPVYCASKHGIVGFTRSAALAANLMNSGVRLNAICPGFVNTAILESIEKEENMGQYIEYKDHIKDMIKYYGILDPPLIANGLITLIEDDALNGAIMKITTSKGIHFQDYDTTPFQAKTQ
#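 20 nM HPGD preincubated 15 min at room temperature with compound in 50 mM Tris-HCl pH 8, 0.01% Tween 20. Started with 1 mM NAD+ and 30 uM prostaglandin E2; NADH fluorescence (360/450 nm) read 5 times over 30-s intervals, last minus first.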
# KinaseGlo FLuc: Counterscreen for Luciferase (Kinase-Glo TM) Inhibition. AID 1379, 2008. hit rate 0.28% among 200,000. Kinase-Glo luciferase, ATP luminescence, 8 min. Potency, µM (series often up to 38.3 µM), without a hit: top-dose activity change, negative = inhibition, hits mostly inhibitors. Luciferin 4-monooxygenase (Photuris pensylvanica), Q27757; note: nearly all actives have a fitted effect of over 60% in size
#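 Recombinant Kinase-Glo luciferase, 10 uM ATP (linear range), luciferin; imidazole pH 7.2 / KCl / MgCl2 / Tween / BSA buffer; 8 min RT; luminescence.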
# ALDH1A1 inh: qHTS Assay for Inhibitors of Aldehyde Dehydrogenase 1 (ALDH1A1) | AID 1030, 2008 | Purified ALDH1A1, NADH fluorescence, propionaldehyde substrate | hit rate 7.3% among 220,000 | Potency, µM (titrated, usually from 75.3 µM), inactives show top-dose activity, negative = inhibition, hits mostly inhibitors; active = well fitted inhibition curve with a large enough effect, not every such curve was filed as active; inconclusive = small, poorly fitted or top-dose-only effect, or another doubt; inactive = no such curve, though single readings can be large or run the other way;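 note: plate controls were no enzyme wells and a reference inhibitor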
# The depositor's hits bear a star; ? = inconclusive; . = no result shown; [ ] = remark or other dose. Unless noted, calls come from the whole dose curve; as a rule, active = well fitted curve in the direction sought with a large enough effect; inconclusive = small, poorly fitted or top-dose-only effect, or another doubt; inactive = no such curve, though single readings can be large; an effect the other way counts as inactive or inconclusive. Unless noted, % is set by controls: 0 for no effect and ±100 for the full control effect; potency is the fitted concentration of half-maximal effect.
SMILES,Lamin A splicing,IMPase Li inh,HPGD inh,KinaseGlo FLuc,ALDH1A1 inh
COCCCN(C(=S)NC(=O)C12CC3CC(CC(C3)C1)C2)c1c(N)n(Cc2ccccc2)c(=O)[nH]c1=O,?,9%,.,1%,-8%
CC(C)=C(NC(=O)c1ccccc1)C(=O)Nc1cccc(C(=O)O)c1,5%[46 µM],7%,.,-1%,3%
CC(=O)c1cccc(NC(=O)COC(=O)c2cccs2)c1,?,6%,.,-6%,14µM*
COc1cc2c(cc1NC(=O)COc1ccccc1OC)oc1ccccc12,-8%,?,?,-3%,?
CC(CS(=O)(=O)c1cccc2cccnc12)N1CCCCC1 (stereo not drawn),-11%,.,.,.,20µM*
Cc1ccc(CNC(=O)Cn2c(=O)n(-c3ccccc3)c(=O)c3sccc32)cc1,?,-6%,.,-1%,-2%
COc1ccc(NC(=S)N2CCN(c3ccccn3)CC2)cc1OC,?,.,.,.,25µM*
O=C(CN1CCC(NC(=O)Cc2ccccc2)CC1)Nc1ccccc1Br,?,23%,-17%,-2%,5%
Cc1ccc2nc(-c3ccc(SCC(=O)Nc4ccc5c(c4)OCCO5)nc3)[nH]c2c1,?,14%,?,-7%,?
O=S(=O)(NC1CCCCCC1)c1cccc2cccnc12,?,-10%[38.3 µM],-1%,-5%,14µM*
COc1ccccc1NC(=O)C1=C(C)Nc2nc(CCCO)nn2C1c1ccc2c(c1)OCO2 (stereo not drawn),2%,26%[38.3 µM],?,-1%,14µM*
COCCCN1C(=O)C(=O)/C(=C(/O)c2ccc(OCC(C)C)cc2)C1c1cccnc1 (stereo not drawn),13%,?,-7%,-1%,9%
CCOC(=O)c1ccc(NC(=O)c2c(NC(=O)CCC(=O)O)sc3c2CCCCC3)cc1,.,-2%,.,-2%,16µM*
COc1ccc(C(=O)Nn2c(SCC(=O)NC3CCCCC3)nc3ccccc3c2=O)cc1,1%,19%[38.3 µM],-20%,14µM*,?
Cc1ccc(N2C(=O)CC(Sc3ccccc3C(=O)O)C2=O)cc1 (stereo not drawn),-5%,1%,-6%,7%,0.71µM*
CC1(C)C(=O)Nc2ccccc2N1C(=O)CSc1nc(-c2ccccc2)cs1,?,7%,-18%,-1%,-4%
O=C(NCCOc1ccc(Cl)cc1)C1CC(=O)N(c2ccc(F)cc2)C1 (stereo not drawn),?,4%[38.3 µM],-12%,-4%,25µM*
O=C(CSc1nc2c(sc3ccccc32)c(=O)n1-c1ccccc1)NCc1ccco1,?,?,-22%,0%,11µM*
O=C(CN1CCN(C(=O)c2ccco2)CC1)Nc1ccccc1-c1ccccc1,3%,6%[38.3 µM],-3%,0%,6.3µM*
O=C(O)c1ccc(NS(=O)(=O)/C=C/c2ccccc2)cc1O,7%,12%[38.3 µM],-21%,5%,10µM*
N#Cc1cc2c(nc1SCC(=O)Nc1sc3c(c1C#N)CCC3)CCCCCC2,3%,17%[38.3 µM],-10%,-1%,16µM*
CC(C)Cc1nnc(NC(=O)CS(=O)(=O)Cc2ccccc2)s1,0%,-12%,-28%,0%,?
COc1cc2c(cc1OC)/C(=C/C#N)NC(C)(C)C2,-4%,4%[38.3 µM],-21%,-3%,2µM*
CC1CCC2(CC1)NC(=S)N(c1ccccc1)N2 (stereo not drawn),?,-9%[38.3 µM],-4%,2%,16µM*
O=C(Nc1ccc2cn[nH]c2c1)c1c(Cl)cccc1Cl,-11%,2%,22µM*,2%,-2%
SMILES,Lamin A splicing,IMPase Li inh,HPGD inh,KinaseGlo FLuc,ALDH1A1 inh
Cc1ccc(S(=O)(=O)N2CCOCC2)cc1NC(=O)CSc1nnnn1C,.,4%,.,-1%,-9%
Cc1ccc(-c2noc(CSc3nnc(Cc4ccccc4)n3-c3cccc(C)c3)n2)cc1,?,39%[38.3 µM],-13%,-6%,-11%
O=C(c1ccc2c(c1)OCO2)C1CCCN(C(=O)c2cnn(Cc3ccccc3)c2)C1 (stereo not drawn),?,5%,.,0%,25µM*
CCCOc1ccc(C(=O)Nc2nc(C)c(Cc3ccc4c(c3)OCO4)s2)cc1,-15%,10µM*,?,1%,?
CCn1cc(C(=O)O)c(=O)c2cnc(N3CCCC3)nc21,?,7%,-2%,-9%,1%
COc1ccc(NC(=O)N2CC[C@@]3(CCCN(C(=O)c4ccc(OC)cc4)C3)C2)cc1,.,15%,4%,2%,-9%
O=C(NCC1CCCO1)c1nn2c(c1Cl)NC(c1ccc(F)cc1)CC2C(F)(F)F (stereo not drawn),8%,-7%[38.3 µM],-15%,1%,2%
CCOC(=O)c1ccc(Nc2nnc(C(C)(C)C)c(=O)[nH]2)cc1,?,.,.,.,14µM*
CCCN1CNc2c(c(=O)[nH]c(=S)n2-c2ccc(Cl)cc2)C1,.,-5%,.,4%,?
O=C(Cc1ccc([N+](=O)[O-])cc1)NCc1ccccn1,.,18%,.,-1%,1%
COc1cc(OC)nc(NC(=O)CN2CCN(c3ccc(F)cc3)CC2)n1,3%,12%[38.3 µM],-9%,-1%,2%
COc1ccc(N(CCC#N)C(=O)/C(C#N)=C/c2cccs2)cc1,10%[46 µM],6%,.,2%,14µM*
CCOC(=O)Cc1csc(NC(=O)NC2(C(F)(F)F)Oc3ccccc3O2)n1,-5%,-14%[38.3 µM],35µM*,1%,-16%
COc1ccc(N2C(=O)CC(Sc3nc(C)cc(C)c3C#N)C2=O)cc1 (stereo not drawn),-6%,1%,-5%,2%,?
CC(CCc1ccccc1)NS(=O)(=O)c1ccccc1 (stereo not drawn),5%,-6%[38.3 µM],-11%,2%,10µM*
COc1ccccc1N1CCN(c2ncnc3c2cnn3C)CC1,0%[46 µM],.,.,.,.
CCCCCn1cnc2sc(CC)cc2c1=O,?,12%,-27%,0%,-2%
CCOc1ccccc1-n1nnnc1SCC(=O)OC,.,-2%,.,-1%,-15%
Cc1ccc(NC(=O)Cn2nnc(-c3ccccc3-n3cnnn3)n2)c(C)c1,.,8%,.,-4%,-5%
